# Laboratory results taken from paper PMC7862700, “An all-to-all approach to the identification of sequence-specific readers for epigenetic DNA modifications on cytosine”.
# Key:
# Experiment in all cases: DAPPL (digital affinity profiling via proximity ligation, sequencing); 10 mM Tris-HCl pH 7.5, 50 mM NaCl, 1 mM DTT, 4% glycerol, room temperature, 30 min; GST-TFs on glutathione beads, 16-mer random dsDNA library, 0.1% formaldehyde crosslink after washing; high values mean tight binding
# FLI1 = target: T1, FLI1 (Homo sapiens, UniProt Q01543 1-452); conditions: protein: recombinant; tags: N-terminal GST; dsDNA, one strand shown
# T1 sequence: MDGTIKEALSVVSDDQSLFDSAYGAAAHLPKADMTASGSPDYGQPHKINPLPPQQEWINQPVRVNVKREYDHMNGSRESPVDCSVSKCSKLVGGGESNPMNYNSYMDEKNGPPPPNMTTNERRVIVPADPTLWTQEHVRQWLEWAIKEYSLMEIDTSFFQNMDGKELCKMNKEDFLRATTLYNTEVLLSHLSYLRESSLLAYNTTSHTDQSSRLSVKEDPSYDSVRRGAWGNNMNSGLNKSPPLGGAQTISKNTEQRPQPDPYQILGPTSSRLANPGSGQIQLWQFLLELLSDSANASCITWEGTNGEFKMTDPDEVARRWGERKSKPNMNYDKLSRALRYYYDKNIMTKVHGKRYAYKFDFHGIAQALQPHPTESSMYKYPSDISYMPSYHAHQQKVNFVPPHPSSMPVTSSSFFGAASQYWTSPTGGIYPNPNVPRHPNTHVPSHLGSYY
# In short: (§1)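 GST fusions of human transcription factors were expressed in yeast and captured with glutathione beads. Once given DNA barcodes and pooled alongside a tag-only sample, they were incubated for 30 min at room temperature with 200 nmole of a random double-stranded 16-mer DNA library in Tris/NaCl/DTT/glycerol buffer, then washed, crosslinked (0.1% formaldehyde), proximity-ligated, PCR-amplified and sequenced on an Illumina NextSeq500. The binding signal of each hexamer is its read frequency for a factor divided by its frequency for the tag-only sample.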
# ELK1 = target: T2, ELK1 (Homo sapiens, UniProt P19419 1-428); conditions: protein: recombinant; tags: N-terminal GST; dsDNA, one strand shown
# T2 sequence: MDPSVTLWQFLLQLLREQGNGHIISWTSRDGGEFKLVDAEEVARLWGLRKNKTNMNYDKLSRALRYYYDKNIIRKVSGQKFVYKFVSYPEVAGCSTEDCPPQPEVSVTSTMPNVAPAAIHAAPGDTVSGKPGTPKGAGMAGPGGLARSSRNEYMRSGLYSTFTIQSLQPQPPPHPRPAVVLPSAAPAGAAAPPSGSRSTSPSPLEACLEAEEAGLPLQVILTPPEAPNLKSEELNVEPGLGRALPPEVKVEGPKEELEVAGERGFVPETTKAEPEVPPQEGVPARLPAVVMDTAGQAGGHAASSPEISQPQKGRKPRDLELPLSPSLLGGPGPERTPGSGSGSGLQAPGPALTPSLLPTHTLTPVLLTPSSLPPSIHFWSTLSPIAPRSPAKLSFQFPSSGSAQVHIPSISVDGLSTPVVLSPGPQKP
# In short: as §1
# GABPA = target: T3, GABPA (Homo sapiens, UniProt Q06546 1-454); conditions: protein: recombinant; tags: N-terminal GST; dsDNA, one strand shown
# T3 sequence: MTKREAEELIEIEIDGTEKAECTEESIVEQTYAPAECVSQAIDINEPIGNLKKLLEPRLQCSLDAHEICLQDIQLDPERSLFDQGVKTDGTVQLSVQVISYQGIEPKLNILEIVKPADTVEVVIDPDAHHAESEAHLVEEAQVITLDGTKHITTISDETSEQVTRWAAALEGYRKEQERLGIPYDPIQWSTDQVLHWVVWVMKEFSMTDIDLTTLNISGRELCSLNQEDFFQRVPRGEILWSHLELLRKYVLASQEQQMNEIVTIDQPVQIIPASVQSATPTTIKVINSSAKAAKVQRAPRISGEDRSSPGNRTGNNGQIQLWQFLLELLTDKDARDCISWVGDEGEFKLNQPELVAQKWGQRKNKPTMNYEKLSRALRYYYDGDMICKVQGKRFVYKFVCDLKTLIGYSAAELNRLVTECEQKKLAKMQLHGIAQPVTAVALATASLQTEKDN
# In short: as §1
# ERG = target: T4, ERG (Homo sapiens, UniProt P11308 1-479); conditions: protein: recombinant; tags: N-terminal GST; dsDNA, one strand shown
# T4 sequence: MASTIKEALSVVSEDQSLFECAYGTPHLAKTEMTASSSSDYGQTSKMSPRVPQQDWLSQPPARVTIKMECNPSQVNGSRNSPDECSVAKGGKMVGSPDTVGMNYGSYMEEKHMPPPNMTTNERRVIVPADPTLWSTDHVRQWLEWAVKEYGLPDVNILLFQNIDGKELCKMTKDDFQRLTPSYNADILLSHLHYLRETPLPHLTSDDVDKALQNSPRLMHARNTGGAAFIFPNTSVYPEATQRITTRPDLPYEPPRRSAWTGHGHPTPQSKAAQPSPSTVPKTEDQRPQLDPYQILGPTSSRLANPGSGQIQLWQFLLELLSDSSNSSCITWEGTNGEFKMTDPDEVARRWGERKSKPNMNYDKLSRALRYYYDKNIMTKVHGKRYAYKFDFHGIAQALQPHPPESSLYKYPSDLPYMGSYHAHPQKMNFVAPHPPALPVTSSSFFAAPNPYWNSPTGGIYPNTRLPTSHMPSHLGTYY
# In short: as §1
# ELF1 = ELF1 (Homo sapiens, UniProt P32519 1-619); conditions: protein: recombinant; tags: N-terminal GST; dsDNA, one strand shown
# Sequence of ELF1 (P32519 whole entry): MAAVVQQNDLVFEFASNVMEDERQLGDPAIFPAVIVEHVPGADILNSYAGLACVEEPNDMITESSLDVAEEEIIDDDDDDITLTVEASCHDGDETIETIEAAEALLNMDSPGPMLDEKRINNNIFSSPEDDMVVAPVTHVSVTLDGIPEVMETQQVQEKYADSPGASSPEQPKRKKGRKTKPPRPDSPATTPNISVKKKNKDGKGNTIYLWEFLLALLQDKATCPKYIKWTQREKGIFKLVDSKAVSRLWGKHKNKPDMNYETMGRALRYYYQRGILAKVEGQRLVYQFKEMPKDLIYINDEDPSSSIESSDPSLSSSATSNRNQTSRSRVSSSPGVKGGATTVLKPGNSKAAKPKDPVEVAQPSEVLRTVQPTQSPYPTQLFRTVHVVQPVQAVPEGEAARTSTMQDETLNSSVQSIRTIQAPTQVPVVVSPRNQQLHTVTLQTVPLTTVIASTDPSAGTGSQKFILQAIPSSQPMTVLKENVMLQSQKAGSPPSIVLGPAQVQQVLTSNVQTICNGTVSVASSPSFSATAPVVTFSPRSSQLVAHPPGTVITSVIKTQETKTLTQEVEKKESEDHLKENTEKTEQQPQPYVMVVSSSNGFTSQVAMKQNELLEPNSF
# In short: as §1
# EHF = target: T5, EHF (Homo sapiens, UniProt Q9NZC4 1-300); conditions: protein: recombinant; tags: N-terminal GST; dsDNA, one strand shown
# T5 sequence: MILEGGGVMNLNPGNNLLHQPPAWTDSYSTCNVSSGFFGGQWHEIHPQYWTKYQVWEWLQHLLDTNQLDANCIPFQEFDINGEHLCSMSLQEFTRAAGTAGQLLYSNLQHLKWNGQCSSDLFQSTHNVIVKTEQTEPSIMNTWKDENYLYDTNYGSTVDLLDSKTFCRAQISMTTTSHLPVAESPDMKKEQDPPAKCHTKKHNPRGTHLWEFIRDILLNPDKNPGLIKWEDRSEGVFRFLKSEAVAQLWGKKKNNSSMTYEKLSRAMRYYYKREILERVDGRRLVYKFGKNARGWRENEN
# In short: as §1
# SPI1 = SPI1 (Homo sapiens, UniProt P17947 1-270); conditions: protein: recombinant; tags: N-terminal GST; dsDNA, one strand shown
# In short: as §1
# SPIB = SPIB (Homo sapiens, UniProt Q01892 1-262); conditions: protein: recombinant; tags: N-terminal GST; dsDNA, one strand shown
# Sequence of SPIB (Q01892 whole entry): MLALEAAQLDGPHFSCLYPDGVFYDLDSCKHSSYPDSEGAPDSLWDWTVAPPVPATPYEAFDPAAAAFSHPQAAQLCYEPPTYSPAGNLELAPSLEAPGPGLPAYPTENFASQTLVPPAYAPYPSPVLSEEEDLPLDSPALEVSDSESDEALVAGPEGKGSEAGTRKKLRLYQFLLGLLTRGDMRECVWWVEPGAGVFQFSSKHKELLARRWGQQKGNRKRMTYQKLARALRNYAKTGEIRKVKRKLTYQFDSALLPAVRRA
# In short: as §1
# ELK3 = target: T6, ELK3 (Homo sapiens, UniProt P41970 1-407); conditions: protein: recombinant; tags: N-terminal GST; dsDNA, one strand shown
# T6 sequence: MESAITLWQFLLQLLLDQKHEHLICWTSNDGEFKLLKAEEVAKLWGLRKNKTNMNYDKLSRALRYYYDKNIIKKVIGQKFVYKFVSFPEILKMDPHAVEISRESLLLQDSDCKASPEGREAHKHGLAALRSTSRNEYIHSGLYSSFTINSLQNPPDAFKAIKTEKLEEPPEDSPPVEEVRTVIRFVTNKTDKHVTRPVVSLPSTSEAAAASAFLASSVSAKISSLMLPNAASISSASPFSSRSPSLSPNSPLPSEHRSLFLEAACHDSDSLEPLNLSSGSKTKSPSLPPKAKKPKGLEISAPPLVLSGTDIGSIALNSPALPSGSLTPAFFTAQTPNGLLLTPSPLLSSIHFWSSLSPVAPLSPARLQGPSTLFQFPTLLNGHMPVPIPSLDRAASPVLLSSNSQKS
# In short: as §1
# FEV = target: T7, FEV (Homo sapiens, UniProt Q99581 1-238); conditions: protein: recombinant; tags: N-terminal GST; dsDNA, one strand shown
# T7 sequence: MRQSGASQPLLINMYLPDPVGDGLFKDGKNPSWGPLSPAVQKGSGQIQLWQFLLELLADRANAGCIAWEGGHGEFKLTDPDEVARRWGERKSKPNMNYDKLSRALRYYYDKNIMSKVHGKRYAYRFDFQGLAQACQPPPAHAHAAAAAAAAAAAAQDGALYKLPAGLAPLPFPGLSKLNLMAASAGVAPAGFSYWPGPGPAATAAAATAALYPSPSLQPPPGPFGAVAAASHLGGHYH
# In short: as §1
# ETV5 = ETV5 (Homo sapiens, UniProt P41161 1-510); conditions: protein: recombinant; tags: N-terminal GST; dsDNA, one strand shown
# Sequence of ETV5 (P41161 whole entry): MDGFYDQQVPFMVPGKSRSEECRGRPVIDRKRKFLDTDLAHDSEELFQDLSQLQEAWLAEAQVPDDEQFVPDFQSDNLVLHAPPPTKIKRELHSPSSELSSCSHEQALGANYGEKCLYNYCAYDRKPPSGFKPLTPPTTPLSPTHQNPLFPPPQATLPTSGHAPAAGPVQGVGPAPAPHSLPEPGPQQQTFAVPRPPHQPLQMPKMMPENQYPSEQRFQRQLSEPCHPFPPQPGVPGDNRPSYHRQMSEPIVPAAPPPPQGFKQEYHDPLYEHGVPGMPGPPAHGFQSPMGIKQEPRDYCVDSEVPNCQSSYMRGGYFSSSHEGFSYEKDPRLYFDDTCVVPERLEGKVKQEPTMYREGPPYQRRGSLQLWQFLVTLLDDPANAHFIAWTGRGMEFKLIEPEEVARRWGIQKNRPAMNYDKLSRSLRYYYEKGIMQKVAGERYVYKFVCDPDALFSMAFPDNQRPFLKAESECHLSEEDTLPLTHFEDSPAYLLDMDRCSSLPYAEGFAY
# In short: as §1
# HSF1 = HSF1 (Homo sapiens, UniProt Q00613 1-529); conditions: protein: recombinant; tags: N-terminal GST; chain copies: 3; dsDNA, one strand shown
# Sequence of HSF1 (Q00613 whole entry): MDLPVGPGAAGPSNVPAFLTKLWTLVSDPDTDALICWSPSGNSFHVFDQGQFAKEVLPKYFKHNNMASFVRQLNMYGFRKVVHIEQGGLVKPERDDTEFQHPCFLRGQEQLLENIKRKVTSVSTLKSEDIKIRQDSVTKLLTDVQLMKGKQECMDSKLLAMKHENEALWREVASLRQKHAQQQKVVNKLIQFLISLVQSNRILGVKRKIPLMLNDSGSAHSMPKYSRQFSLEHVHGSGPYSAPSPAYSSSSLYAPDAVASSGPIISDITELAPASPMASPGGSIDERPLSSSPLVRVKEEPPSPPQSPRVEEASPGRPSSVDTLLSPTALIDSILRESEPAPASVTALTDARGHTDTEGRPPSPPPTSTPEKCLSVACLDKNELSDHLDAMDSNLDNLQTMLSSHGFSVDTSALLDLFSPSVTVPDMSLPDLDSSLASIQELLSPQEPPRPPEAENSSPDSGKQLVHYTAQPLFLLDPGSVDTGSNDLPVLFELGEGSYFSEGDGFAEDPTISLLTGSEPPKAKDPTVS
# In short: as §1
# SPIC = target: T8, SPIC (Homo sapiens, UniProt Q8N5J4 1-248); conditions: protein: recombinant; tags: N-terminal GST; dsDNA, one strand shown
# T8 sequence: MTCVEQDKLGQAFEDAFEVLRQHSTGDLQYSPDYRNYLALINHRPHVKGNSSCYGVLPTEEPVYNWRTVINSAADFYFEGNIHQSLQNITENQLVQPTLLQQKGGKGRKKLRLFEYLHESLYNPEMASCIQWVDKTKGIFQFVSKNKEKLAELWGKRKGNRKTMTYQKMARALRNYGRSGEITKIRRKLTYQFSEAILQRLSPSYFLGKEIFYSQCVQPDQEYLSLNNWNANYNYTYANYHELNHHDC
# In short: as §1
# ELF4 = ELF4 (Homo sapiens, UniProt Q99607 1-663); conditions: protein: recombinant; tags: N-terminal GST; dsDNA, one strand shown
# Sequence of ELF4 (Q99607 whole entry): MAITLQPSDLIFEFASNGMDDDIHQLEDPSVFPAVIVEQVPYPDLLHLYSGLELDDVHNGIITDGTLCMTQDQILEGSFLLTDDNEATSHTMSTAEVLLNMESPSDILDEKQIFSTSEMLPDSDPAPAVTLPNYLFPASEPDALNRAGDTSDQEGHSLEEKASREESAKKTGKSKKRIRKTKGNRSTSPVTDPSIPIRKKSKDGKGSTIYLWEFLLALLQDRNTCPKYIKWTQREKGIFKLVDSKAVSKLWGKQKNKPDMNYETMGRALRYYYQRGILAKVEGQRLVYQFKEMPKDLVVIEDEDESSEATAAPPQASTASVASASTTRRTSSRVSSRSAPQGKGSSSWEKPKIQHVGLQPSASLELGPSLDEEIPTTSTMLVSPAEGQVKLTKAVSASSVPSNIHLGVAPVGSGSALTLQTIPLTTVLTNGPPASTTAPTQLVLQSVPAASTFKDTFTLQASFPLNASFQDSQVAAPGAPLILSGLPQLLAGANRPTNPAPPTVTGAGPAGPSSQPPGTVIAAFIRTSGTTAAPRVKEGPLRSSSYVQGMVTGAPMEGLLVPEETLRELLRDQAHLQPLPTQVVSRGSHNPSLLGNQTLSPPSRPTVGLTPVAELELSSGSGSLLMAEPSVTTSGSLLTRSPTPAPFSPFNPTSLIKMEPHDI
# In short: as §1
# ELK4 = target: T9, ELK4 (Homo sapiens, UniProt P28324-2 1-405); conditions: protein: recombinant; tags: N-terminal GST; dsDNA, one strand shown
# T9 sequence: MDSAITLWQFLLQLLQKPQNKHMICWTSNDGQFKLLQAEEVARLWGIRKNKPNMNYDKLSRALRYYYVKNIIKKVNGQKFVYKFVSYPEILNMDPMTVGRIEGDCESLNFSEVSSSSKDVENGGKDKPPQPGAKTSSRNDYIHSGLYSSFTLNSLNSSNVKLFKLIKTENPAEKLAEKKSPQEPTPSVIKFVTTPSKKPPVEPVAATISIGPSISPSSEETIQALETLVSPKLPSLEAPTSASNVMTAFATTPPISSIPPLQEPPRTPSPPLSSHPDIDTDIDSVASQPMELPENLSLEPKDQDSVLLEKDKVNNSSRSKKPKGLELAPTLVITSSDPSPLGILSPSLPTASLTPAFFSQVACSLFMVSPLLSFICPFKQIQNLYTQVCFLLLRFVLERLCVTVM
# In short: as §1
# ETV2 = target: T10, ETV2 (Homo sapiens, UniProt O00321 1-342); conditions: protein: recombinant; tags: N-terminal GST; dsDNA, one strand shown
# T10 sequence: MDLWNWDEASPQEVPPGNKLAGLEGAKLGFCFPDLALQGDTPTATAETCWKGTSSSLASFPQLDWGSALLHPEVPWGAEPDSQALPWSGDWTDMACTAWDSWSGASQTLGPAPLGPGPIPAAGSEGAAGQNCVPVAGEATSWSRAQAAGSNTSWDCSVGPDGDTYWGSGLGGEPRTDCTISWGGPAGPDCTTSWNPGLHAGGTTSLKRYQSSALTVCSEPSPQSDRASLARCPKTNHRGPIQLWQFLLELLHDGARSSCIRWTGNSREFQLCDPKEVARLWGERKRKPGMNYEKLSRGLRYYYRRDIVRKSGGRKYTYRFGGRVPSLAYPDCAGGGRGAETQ
# In short: as §1
# ELF3 = target: T11, ELF3 (Homo sapiens, UniProt P78545 1-371); conditions: protein: recombinant; tags: N-terminal GST; dsDNA, one strand shown
# T11 sequence: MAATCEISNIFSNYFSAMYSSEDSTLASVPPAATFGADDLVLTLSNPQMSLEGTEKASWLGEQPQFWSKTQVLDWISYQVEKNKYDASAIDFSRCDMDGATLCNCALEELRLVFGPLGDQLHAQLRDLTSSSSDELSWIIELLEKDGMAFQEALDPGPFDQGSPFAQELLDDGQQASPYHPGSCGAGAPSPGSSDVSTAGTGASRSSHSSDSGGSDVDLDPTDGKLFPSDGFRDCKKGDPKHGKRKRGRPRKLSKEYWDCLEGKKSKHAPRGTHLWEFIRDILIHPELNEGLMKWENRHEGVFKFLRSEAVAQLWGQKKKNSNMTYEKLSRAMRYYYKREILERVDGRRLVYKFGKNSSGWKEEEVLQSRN
# In short: as §1
# CRX = CRX (Homo sapiens, UniProt O43186 1-299); conditions: protein: recombinant; tags: N-terminal GST; dsDNA, one strand shown
# Sequence of CRX (O43186 whole entry): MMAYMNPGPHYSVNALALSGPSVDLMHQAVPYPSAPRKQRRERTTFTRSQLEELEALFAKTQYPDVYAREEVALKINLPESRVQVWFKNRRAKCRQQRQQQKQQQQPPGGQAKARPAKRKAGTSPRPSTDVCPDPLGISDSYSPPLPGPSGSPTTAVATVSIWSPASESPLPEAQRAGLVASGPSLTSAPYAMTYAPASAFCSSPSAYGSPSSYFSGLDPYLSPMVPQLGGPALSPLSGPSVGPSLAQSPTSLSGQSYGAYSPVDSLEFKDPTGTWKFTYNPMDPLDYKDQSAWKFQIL
# In short: as §1
# ETV1 = ETV1 (Homo sapiens, UniProt P50549 1-477); conditions: protein: recombinant; tags: N-terminal GST; dsDNA, one strand shown
# Sequence of ETV1 (P50549 whole entry): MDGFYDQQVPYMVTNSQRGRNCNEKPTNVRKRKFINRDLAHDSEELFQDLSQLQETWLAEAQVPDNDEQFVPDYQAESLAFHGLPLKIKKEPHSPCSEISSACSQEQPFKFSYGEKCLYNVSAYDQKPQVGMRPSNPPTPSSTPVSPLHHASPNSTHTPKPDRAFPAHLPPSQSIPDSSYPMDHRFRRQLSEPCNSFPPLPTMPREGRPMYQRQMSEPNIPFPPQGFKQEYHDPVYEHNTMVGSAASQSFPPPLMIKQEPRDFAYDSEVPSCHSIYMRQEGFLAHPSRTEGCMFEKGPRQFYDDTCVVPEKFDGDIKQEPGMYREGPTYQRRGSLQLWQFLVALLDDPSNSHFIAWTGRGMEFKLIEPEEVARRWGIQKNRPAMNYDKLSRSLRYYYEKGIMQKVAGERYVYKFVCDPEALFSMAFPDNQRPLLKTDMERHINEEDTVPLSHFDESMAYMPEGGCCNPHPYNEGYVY
# In short: as §1
sequence,measurement,setting,value
AATGCC,binding signal,FLI1,"1.06 fold enrichment (6-mer frequency, TF over GST control)"
same,binding signal,ELK1,"1.19 fold enrichment (6-mer frequency, TF over GST control)"
same,binding signal,GABPA,"1.17 fold enrichment (6-mer frequency, TF over GST control)"
same,binding signal,ERG,"1.18 fold enrichment (6-mer frequency, TF over GST control)"
same,binding signal,ELF1,"1.13 fold enrichment (6-mer frequency, TF over GST control)"
same,binding signal,EHF,"1.18 fold enrichment (6-mer frequency, TF over GST control)"
same,binding signal,SPI1,"1.06 fold enrichment (6-mer frequency, TF over GST control)"
same,binding signal,SPIB,"1.17 fold enrichment (6-mer frequency, TF over GST control)"
same,binding signal,ELK3,"1.08 fold enrichment (6-mer frequency, TF over GST control)"
same,binding signal,FEV,"1.23 fold enrichment (6-mer frequency, TF over GST control)"
same,binding signal,ETV5,"1.2 fold enrichment (6-mer frequency, TF over GST control)"
same,binding signal,HSF1,"1.07 fold enrichment (6-mer frequency, TF over GST control)"
same,binding signal,SPIC,"1.07 fold enrichment (6-mer frequency, TF over GST control)"
same,binding signal,ELF4,"1.21 fold enrichment (6-mer frequency, TF over GST control)"
same,binding signal,ELK4,"1.16 fold enrichment (6-mer frequency, TF over GST control)"
same,binding signal,ETV2,"1.06 fold enrichment (6-mer frequency, TF over GST control)"
same,binding signal,ELF3,"1.24 fold enrichment (6-mer frequency, TF over GST control)"
same,binding signal,CRX,"1.16 fold enrichment (6-mer frequency, TF over GST control)"
same,binding signal,ETV1,"1.11 fold enrichment (6-mer frequency, TF over GST control)"
